In the supplement of paper PMC7530171:
± gives the standard deviation.

Test system: THP-1 macrophages infected with Mycobacterium tuberculosis H37Rv
Assay: intracellular M.tb growth inhibition relative to DMSO (0) and 4 uM bedaquiline (100); higher = stronger inhibition of intracellular bacterial growth
Conditions: 10 µM; 4 days
Experimental: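 OICR kinase inhibitor library screened in duplicate at 10 uM against THP-1 macrophages (PMA-differentiated) infected with M. tuberculosis H37Rv-pTEC27 (tdTomato RFP), 4 days at 37 C. Rows with complete host cell loss (placeholder inhibition 0, cell loss 100) were removed.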

| SMILES | intracellular M.tb growth inhibition |
| --- | --- |
| CC(C)c1cc(/C=C(\C#N)C(=O)NCCCc2ccccc2)cc(C(C)C)c1O [Tyrphostin SU 1498] | 50.29 ± 0.083% |
| O=c1cc(N2CCOCC2)oc2c(-c3ccccc3)cccc12 | -0.768 ± 100% |
| Cc1ccc(NC(=O)c2cccc(N(C)C)c2)cc1NC(=O)c1ccc(O)cc1 | 36 ± 37% |
| C/C(=N\N=C(N)N)c1ccc(NC(=O)c2cc3cccc([N+](=O)[O-])c3[nH]2)cc1 | -73 ± 67% |
| O=C1NC(=O)/C(=C/c2ccc(-c3ccc(F)cc3O)o2)S1 | 25.3 ± 6.9% |
| Nc1cc(N)c(N)cc1N [FAK Inhibitor 14] | 6.73 ± 56% |
| Nc1cccc(-c2cc3c(Oc4cccc(O)c4)ncnc3[nH]2)c1 | -14.2 ± 26% |
| COc1cc(N2CCC(N3CCN(C)CC3)CC2)ccc1Nc1ncc(Cl)c(Nc2ccccc2S(=O)(=O)C(C)C)n1 | -4.08 ± 19% |
| COC(=O)Nc1ccc(-c2nc(N3CCOCC3)c3cnn(C4CCN(C(=O)OC)CC4)c3n2)cc1 | -222 ± 330% |
| Cc1cc(F)c(Nc2ncnc3cc(OCc4ccccc4)ccc23)cc1O | 38.8 ± 33% |
| Cn1cnc2c(NCc3ccccc3)nc(NCCO)nc21 [Olomoucine] | -10.5 ± 23% |
| CN(C)Cc1cccc(N=C(c2ccccc2)c2c(O)[nH]c3cc(C(=O)N(C)C)ccc23)c1 | -213 ± 320% |
| Nc1nccc(-c2c(-c3ccc(F)cc3)ncn2C2CCCCC2)n1 | 42.4 ± 13% |
| COc1cc2c(Nc3ccc(NC(=O)c4ccccc4)cc3)ncnc2cc1OCCCN1CCOCC1 | -10.1 ± 48% |
| CCc1nc(-c2cccc(C)c2)c(-c2ccnc(NC(=O)c3ccccc3)c2)s1 | 0.0588 ± 120% |
| COc1cc2c(Oc3ccc4[nH]c(C)cc4c3F)ncnc2cc1OCCCN1CCCC1 [Cediranib] | 6.57 ± 9.3% |
| Cn1cncc1[C@@](N)(c1ccc(Cl)cc1)c1ccc2c(c1)c(-c1cccc(Cl)c1)cc(=O)n2C [Tipifarnib] | 3.85 ± 56% |
| Cn1cc(-c2cnc3ccc4ccc(CS(=O)(=O)NCc5ccccn5)cc4c(=O)c3c2)cn1 | -162 ± 230% |
| c1cc(OCCN2CCCCC2)cc(-c2n[nH]c3ccc(-c4nnc[nH]4)cc23)c1 | -65.3 ± 120% |
| N#Cc1c(NC(=O)c2cccc3ccccc23)sc2c1CCCC2 | -226 ± 330% |

| SMILES | intracellular M.tb growth inhibition |
| --- | --- |
| CCCCCCCC(=O)OCCOC(=O)CCCCCCC [Dioctanoylglycol] | 0.763 ± 3% |
| Cc1cc(C(C)Nc2ccccc2)c2nc(N3CCOCC3)cc(=O)n2c1 (stereo not given) | -38.7 ± 24% |
| O=[N+]([O-])c1ccc(-c2nc(-c3ccc(F)cc3)c(-c3ccncc3)[nH]2)cc1 | 36.6 ± 3.6% |
| Cc1cccc(-c2[nH]c(C(C)(C)C)nc2-c2ccc3c(c2)OCO3)n1 | -67.3 ± 53% |
| C=CC[C@@H]1/C=C(\C)C[C@H](C)C[C@H](OC)[C@H]2O[C@@](O)(C(=O)C(=O)N3CCCC[C@H]3C(=O)O[C@H](/C(C)=C/[C@@H]3CC[C@@H](O)[C@H](OC)C3)[C@H](C)[C@@H](O)CC1=O)[C@H](C)C[C@@H]2OC | 42 ± 7.7% |
| NC(=O)c1ccc(-c2nc(-c3ccc4c(c3)OCCO4)c(-c3ccccn3)[nH]2)cc1 | -106 ± 81% |
| COc1cc(OC)c(C=C2C(=O)Nc3ccccc32)c(OC)c1 | 4.9 ± 6.5% |
| Cn1cc(-c2ccc3nnc(C(F)(F)c4ccc5ncccc5c4)n3n2)cn1 | -109 ± 120% |
| Cc1ccc(NC(=O)c2ccc(CN3CCN(C)CC3)cc2)cc1Nc1nccc(-c2cccnc2)n1 [Imatinib (free base)] | 33.2 ± 16% |
| NC(=O)c1ccc2[nH]ccc2c1 | 10.6 ± 2.2% |
| Oc1c2ccccc2c2c3c(cccc13)N=N2 | 12.9 ± 20% |
| O=C(Nc1nc2ccccc2n1CCN1CCOCC1)c1cccc([N+](=O)[O-])c1 [IRAK-1/4 Inhibitor I] | 13.1 ± 7.2% |
| NC(=O)Nc1sc(-c2ccc(F)cc2)cc1C(N)=O | -19 ± 13% |
| NC(=O)c1sc2c([N+](=O)[O-])cc(C(F)(F)F)cc2[n+]1[O-] [Cyclapolin 9] | -65.9 ± 140% |
| NCc1ccc(Nc2ncc(F)c(Nc3ccccc3)n2)cc1 [Dianilinopyrimidine_01] | 99.2 ± 230% |
| CNC(=O)c1cc(Oc2ccc(NC(=O)Nc3ccc(Cl)c(C(F)(F)F)c3)c(F)c2)ccn1 | 50.6 ± 65% |
| COc1cc2ncnc(Nc3ccc(Oc4ccccc4)cc3)c2cc1OC | 41.9 ± 47% |
| CN(C)C/C=C/C(=O)Nc1cc2c(Nc3ccc(F)c(Cl)c3)ncnc2cc1O[C@H]1CCOC1 | 18.3 ± 3% |
| Cn1c(=O)n(-c2ccc(C(C)(C)C#N)cc2)c2c3cc(-c4cnc5ccccc5c4)ccc3ncc21 | 26.6 ± 26% |
| Oc1ccc(-c2nc(-c3ccc(F)cc3)c(-c3ccncc3)[nH]2)cc1 | 8.19 ± 7.9% |
